# Test results taken from PubChem BioAssay AID743449 (Broad Institute, 2014).
# In all, about 9,900 compounds went through this assay and about 90 (0.9%) were called active. Roughly 2% stayed inconclusive and do not appear here.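 How the source made its calls: active means mean normalized replicate activity at least 50 and at least half of replicates each reaching 50; inconclusive means only one of the two criteria met; inactive means neither criterion met.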 Shown is part of a subset that was picked to be rich in actives.
# Assay: YAP1 pathway inhibitors via CTGF transcript, primary screen, DLD1 colon cancer cells, RT-qPCR, single point (AID 743449);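 further: 0% = neutral control wells and 100% = dasatinib control wells; higher means stronger suppression of CTGF expression like dasatinib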
# Settings: DLD1 CTGF mRNA qPCR, 24 h; at 12.5 µM; active compounds read high
row,Compound,inhibition
1,C/C=C/c1ccc([C@@H]2[C@H](CO)N(CC3CCCC3)C23CN(S(=O)(=O)CC)C3)cc1,-25.3% (inactive)
2,C/C=C/c1ccc([C@@H]2[C@@H](C#N)N(c3nc(CC)cs3)[C@@H]2CO)cc1,44.5% (inactive)
3,CC(C)(C)[S@@](=O)N1Cc2cc(C(=O)NCCN3CCCC3)nc(-c3cccc(-c4ccc(C#N)cc4)c3)c2[C@H]1CCO,-8.4% (inactive)
4,NCC[C@H]1CC[C@@H](NC(=O)NC2CCCCC2)[C@H](CO)O1,53% (active)
5,C/C=C/c1ccc2c(c1)[C@@H]1[C@@H](CCN1S(=O)(=O)c1ccccc1OC)[C@H](CO)N2C,-5.93% (inactive)
6,C/C=C/c1cccc(-c2nc(C(=O)N3CCCCC3)cc3c2[C@@H](CCO)N(C(=O)NC(C)C)C3)c1,-19.7% (inactive)
7,CCc1nc(N2[C@H](CO)[C@@H](c3ccccc3-c3ccc(F)cc3)[C@@H]2C#N)sc1C,55.4% (active)
8,O=C(CN1CCOCC1)N1CC(=O)N2[C@H](CO)[C@H](c3ccc(-c4cccc(F)c4)cc3)[C@@H]2C1,-2.97% (inactive)
9,COc1ccc(NC(=O)N(C)C[C@H]2Oc3c(NC(=O)CCCCCC(=O)Nc4ccccc4N)cccc3C(=O)N([C@@H](C)CO)C[C@@H]2C)cc1,30.8% (inactive)
10,COCC(=O)N1CC[C@@H]2[C@H](CO)Nc3ccc(C#Cc4ccc(F)cc4)cc3[C@@H]21,51.2% (active)
11,C[C@H]1CN([C@@H](C)CO)C(=O)c2cccc(NC(=O)c3ccc(-c4nccs4)cc3)c2O[C@@H]1CN(C)C(=O)Nc1ccc(C(F)(F)F)cc1,72.5% (active)
12,C[C@H]1CN([C@@H](C)CO)C(=O)c2ccccc2-c2ccccc2CO[C@H]1CN(C)Cc1cccc2c1OCCCO2,24% (inactive)
13,CO[C@@H](CN(C)Cc1cc(F)ccc1F)[C@@H](C)CN([C@H](C)CO)S(=O)(=O)c1ccc(C)cc1,14.9% (inactive)
14,C[C@@H]1CN([C@@H](C)CO)C(=O)c2c(c3ccccc3n2C)-c2ccccc2CO[C@@H]1CN(C)Cc1cccc(C(F)(F)F)c1,-39% (inactive)
15,O=C(C[C@@H]1CC[C@@H]2[C@H](COC[C@H](O)CN2C(=O)c2ccc(F)cc2)O1)N1CCCCC1,4.67% (inactive)
16,CCNC(=O)C[C@H]1CC[C@@H]2[C@H](COC[C@H](O)CN2C(=O)C2CCCC2)O1,-1.66% (inactive)
17,Cc1ccc(S(=O)(=O)Nc2ccc3c(c2)C(=O)N([C@H](C)CO)C[C@H](C)[C@@H](CN(C)S(=O)(=O)c2cccs2)OCCCC[C@H](C)O3)cc1,-31% (inactive)
18,CC(C)[C@H]1C(=O)N[C@H](c2cccc(Cl)c2)CC=CC[C@H](C)Oc2ccccc2C(=O)N1C (mixture of isomers),-2.2% (inactive)
19,CN1C(=O)c2cc(NC(=O)c3cccc(Cl)c3)ccc2OC[C@H]2O[C@H](CC(=O)NC3CCCCC3)CC[C@H]21,-12.4% (inactive)
20,O=C(CC1CC1)N1CC(=O)N2[C@H](CO)[C@@H](c3ccc(/C=C/c4ccccc4)cc3)[C@@H]2C1,24.1% (inactive)
21,COc1ccc(NC(=O)N(C)C[C@H]2Oc3c(NC(=O)CCCCCC(=O)Nc4ccccc4N)cccc3C(=O)N([C@H](C)CO)C[C@@H]2C)cc1,51% (active)
22,Cc1ccc(S(=O)(=O)N2CC[C@@H]3[C@H](CO)Nc4ccc(-c5cccc(C(=O)N(C)C)c5)cc4[C@@H]32)cc1,-15% (inactive)

row,Compound,inhibition
1,COCC(=O)N1CC[C@@H]2[C@H]1c1cc(C#Cc3ccc(F)cc3)ccc1N[C@@H]2CO,22.4% (inactive)
2,CNC[C@@H]1Oc2c(NC(=O)Nc3cccc4ccccc34)cccc2C(=O)N([C@@H](C)CO)C[C@H]1C,17% (inactive)
3,N#Cc1cccc(-c2ccc3c(c2)[C@@H]2[C@@H](CCN2S(=O)(=O)c2ccc(F)cc2)[C@@H](CO)N3)c1,22.5% (inactive)
4,Cc1noc(C)c1NC(=O)N(C)C[C@@H]1OCc2ccccc2-c2c(n(C)c3ccccc23)C(=O)N([C@H](C)CO)C[C@@H]1C,-14.8% (inactive)
5,COc1ccc([C@H]2C/C=C\C[C@H](c3ccc4c(c3)OCO4)NC(=O)[C@H](c3ccccc3)CC(=O)N2)c(OC)c1,-62.1% (inactive)
6,O=C(C[C@@H]1CC[C@@H](NC(=O)C2CCOCC2)[C@@H](CO)O1)NCC1CCCCC1,-39.2% (inactive)
7,CN(C)C(=O)c1cc2c(c(-c3cccc(C4=CCCCC4)c3)n1)[C@@H](CCO)N(S(C)(=O)=O)C2,-7.52% (inactive)
8,C[C@@H]1CCCCO[C@H](CN(C)Cc2ccncc2)[C@H](C)CN([C@H](C)CO)C(=O)c2cc(NC(=O)Cc3ccccc3)ccc2O1,7.17% (inactive)
9,C[C@H](CO)N1C[C@H](C)[C@@H](CN(C)C(=O)Nc2ccccc2)OCCCC[C@H](C)Oc2ccc(NC(=O)Nc3ccccc3)cc2C1=O,20% (inactive)
10,CCCN1C[C@@H](C)[C@H](OC)CN(C)C(=O)c2cc(NS(=O)(=O)c3ccccc3)ccc2OC[C@@H]1C,-22.6% (inactive)
11,C[C@@H](NC(=O)C[C@H]1C=C[C@H](NS(=O)(=O)c2cccc(F)c2)[C@H](CO)O1)c1ccccc1,-23.7% (inactive)
12,COc1ccccc1NC(=O)N1CCCCN2[C@H](CO)[C@H](c3ccc(-c4cccc(C#N)c4)cc3)[C@@H]2C1,52.5% (active)
13,COc1ccc(NC(=O)N2CCCCN3[C@@H](CO)[C@H](c4ccc(-c5ccccc5F)cc4)[C@@H]3C2)cc1,59.6% (active)
14,CC(C)(C)[S@](=O)N1Cc2cc(C(=O)NC3CCC3)nc(-c3cccc(-c4ccccc4F)c3)c2[C@@H]1CCO,41% (inactive)
15,Cc1cccc(-c2ccc([C@@H]3[C@@H](CO)N4CCCCN(S(=O)(=O)c5ccccc5F)C[C@H]34)cc2)c1,15.5% (inactive)
16,Cc1ccccc1-c1ccc([C@H]2[C@@H](CO)N3CCCCN(S(=O)(=O)Cc4ccccc4)C[C@H]23)cc1,-18.5% (inactive)
17,C[C@@H]1CN([C@@H](C)CO)C(=O)c2cc(NC(=O)Nc3ccccc3)ccc2O[C@@H](C)CCCCO[C@@H]1CN(C)C(=O)Nc1ccccc1,62.7% (active)
18,COc1ccc2c3c([nH]c2c1)[C@H](CO)NCC31CN(C(=O)Nc2c(C)noc2C)C1,-10.8% (inactive)
19,CO[C@H](CN(C)S(=O)(=O)c1ccc(C)cc1)[C@H](C)CN([C@H](C)CO)S(=O)(=O)c1cccc(Cl)c1,16.6% (inactive)
20,O=C(Nc1ccc(-c2ccccc2)cc1)[C@H]1[C@H](CO)[C@H]2Cn3c(cccc3=O)[C@H]2N1CC1CCOCC1,14.4% (inactive)
21,C[C@@H]1CN([C@@H](C)CO)C(=O)Cc2cc(NC(=O)C3CCCCC3)ccc2O[C@@H]1CN(C)Cc1ccc(Cl)c(Cl)c1,50.3% (active)
22,N#C[C@@H]1[C@H](c2ccc(-c3cccc(F)c3)cc2)[C@@H](CO)N1C(=O)CN1CCOCC1,0.153% (inactive)

row,Compound,inhibition
1,C[C@H](CO)N1C[C@H](C)[C@@H](CN(C)S(=O)(=O)c2cccs2)Oc2ccc(NC(=O)Nc3cccc4ccccc34)cc2C1=O,3.66% (inactive)
2,O=C([C@@H]1[C@@H](CO)[C@@H]2Cn3c(ccc(-c4ccc(F)cc4)c3=O)[C@@H]2N1Cc1cocn1)N1CCCCC1,-1.91% (inactive)
3,N#Cc1cccc(-c2ccc3c(c2)[C@@H]2[C@@H](CCN2S(=O)(=O)c2ccc(F)cc2)[C@H](CO)N3)c1,63% (active)
4,C[C@@H]1CN([C@@H](C)CO)C(=O)c2ccccc2-c2ccccc2CO[C@@H]1CN(C)Cc1cccc2c1OCCCO2,14.7% (inactive)
5,O=C(C[C@H]1CC[C@H]2[C@@H](COC[C@@H](O)CN2C(=O)c2ccc3c(c2)OCO3)O1)NC1CCC1,11% (inactive)
6,COc1cccc(S(=O)(=O)N[C@H]2CC[C@H](CC(=O)NC3Cc4ccccc4C3)O[C@H]2CO)c1,3.79% (inactive)
7,C[C@@H]1CN([C@H](C)CO)C(=O)c2ccccc2-c2ccccc2CO[C@@H]1CN(C)Cc1ccccc1C(F)(F)F,69.6% (active)
8,CS(=O)(=O)N1CC(=O)N2[C@H](C1)[C@@H](c1ccc(C#Cc3ccc(F)cc3)cc1)[C@@H]2CO,63.2% (active)
9,O=C(Nc1ccc2c(c1)[C@@H]1C[C@H](CC(=O)N3CCc4ccccc4C3)O[C@H](CO)[C@@H]1O2)c1ccc2c(c1)OCO2,-19.3% (inactive)
10,CO[C@@H](CN(C)S(=O)(=O)c1ccc(C)cc1)[C@@H](C)CN([C@@H](C)CO)S(=O)(=O)c1cccc(Cl)c1,38.7% (inactive)
11,CCNC(=O)c1cc2c(c(-c3cccc(-c4ccccc4F)c3)n1)[C@H](CCO)N(C(=O)CC1CC1)C2,-97.9% (inactive)
12,C[C@@H]1CN([C@@H](C)CO)C(=O)c2cc(NC(=O)Nc3cccc4ccccc34)ccc2O[C@@H](C)CCCCO[C@@H]1CN(C)Cc1ccc(C(F)(F)F)cc1,-20.9% (inactive)
13,CO[C@@H]1CN(C)C(=O)c2ccc(NC(=O)c3nc4ccccc4s3)cc2OC[C@@H](C)N(Cc2cccnc2)C[C@@H]1C,1.63% (inactive)
14,CC(C)(C)[S@](=O)N1Cc2cc(C(=O)NCCc3ccncc3)nc(-c3cccc(-c4cccc(C#N)c4)c3)c2[C@@H]1CCO,79.3% (active)
15,COc1ccccc1-c1ccc2c(c1)[C@@H]1[C@@H](CCN1S(=O)(=O)c1ccc(C)cc1)[C@H](CO)N2,37.4% (inactive)
16,COc1ccccc1-c1cccc(-c2nc(C(=O)NCc3ccncc3)cc3c2[C@@H](CCO)N([S@](=O)C(C)(C)C)C3)c1,20% (inactive)
17,CS(=O)(=O)N1[C@@H](CO)[C@@H](c2ccccc2)C12CN(Cc1cc(F)ccc1F)C2,2.97% (inactive)
18,COCC(=O)N1[C@H](CO)[C@@H](c2ccccc2)C12CN(C(=O)c1ccccc1)C2,-0.941% (inactive)
19,CC(C)[C@@H]1C(=O)N[C@H](c2cccc(Cl)c2)CC=CC[C@@H](C)Oc2ccccc2C(=O)N1C (mixture of isomers),14.5% (inactive)
20,C[C@@H]1CN([C@@H](C)CO)C(=O)c2ccccc2-c2ccccc2CO[C@H]1CN(C)C(=O)Nc1cccc(C(F)(F)F)c1,64.7% (active)
